Autofluor counter = counter-screen for toxin protease inhibitors: compound fluorescence; compound autofluorescence counterscreen, microsphere flow cytometry; stronger effect = higher value; fluorescence intensity (concentration not given with the values); 360,000 tested, 3.1% active; AID 624483; in the data active means fluorescence intensity above about 16000; inconclusive means no clear call, values can overlap the other calls
BJeLR lethal = BJeLR cell viability loss | BJeLR (HRASV12) viability, CellTiter-Glo ATP luminescence, 48 h | inhibition, % (concentration not given with the values) | AID 1554 | 300,000 tested, 0.17% active; in the data active means inhibition above about 50%; inconclusive means no clear call, values can overlap the other calls
BoNT-F LC inh = BoNT F light chain protease inhibition; Multiplex microsphere protease cleavage assay, flow cytometry; inhibition, % at 10 µM; 360,000 tested, 0.22% active; AID 588497; in the data active means inhibition above about 35%, passing the limit was not always enough; inconclusive means no clear call, values can overlap the other calls; further: plate controls were buffer without enzyme for full effect and enzyme alone for no effect
BoNT-A LC inh2 = inhibitors of Botulinum neurotoxin A light chain protease; inhibition, % at 10 µM; multiplex microsphere protease substrate cleavage, flow cytometry; AID 588499; 360,000 tested, 0.17% active; further: plate controls were buffer without enzyme for full effect and enzyme alone for no effect
Anthrax LF inh2 = inhibitors of Bacillus anthracis lethal factor protease; P15917; multiplex microsphere protease cleavage assay, LF; inhibition, % at 10 µM; 360,000 tested, 0.12% active; AID 588501; further: plate controls were buffer without enzyme for full effect and enzyme alone for no effect
Target sequence (P15917 whole entry, looked up): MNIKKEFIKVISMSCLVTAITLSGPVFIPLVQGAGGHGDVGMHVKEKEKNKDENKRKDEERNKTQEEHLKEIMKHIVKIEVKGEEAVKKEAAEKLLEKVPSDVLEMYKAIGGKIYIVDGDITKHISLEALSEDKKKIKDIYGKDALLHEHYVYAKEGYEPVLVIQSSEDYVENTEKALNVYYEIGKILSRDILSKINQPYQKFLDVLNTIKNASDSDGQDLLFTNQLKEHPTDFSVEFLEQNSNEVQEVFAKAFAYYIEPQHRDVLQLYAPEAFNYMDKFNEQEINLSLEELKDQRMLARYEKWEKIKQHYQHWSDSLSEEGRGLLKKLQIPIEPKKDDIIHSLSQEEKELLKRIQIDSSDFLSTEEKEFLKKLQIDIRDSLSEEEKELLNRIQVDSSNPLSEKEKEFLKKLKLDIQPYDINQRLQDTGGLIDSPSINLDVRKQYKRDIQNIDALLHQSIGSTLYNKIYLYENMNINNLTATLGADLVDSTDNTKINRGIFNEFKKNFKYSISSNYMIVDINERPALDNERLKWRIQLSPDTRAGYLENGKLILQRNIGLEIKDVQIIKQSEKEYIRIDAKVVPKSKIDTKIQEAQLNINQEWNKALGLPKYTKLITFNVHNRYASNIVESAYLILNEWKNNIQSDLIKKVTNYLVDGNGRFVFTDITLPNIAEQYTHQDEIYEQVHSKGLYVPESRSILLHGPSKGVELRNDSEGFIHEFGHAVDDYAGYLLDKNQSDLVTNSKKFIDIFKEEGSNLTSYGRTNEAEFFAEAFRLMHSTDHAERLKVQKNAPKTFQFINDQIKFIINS
* hit, by the source's call; ? = inconclusive; / = no result shown. Only some compounds are listed: those with a hit (about 3.5% of all), similar ones and a draw of the others. Unless noted, no stated cut-off is given here; in the data, active means inhibition above about 30%; inconclusive means no clear call, values can overlap the other calls; inactive means below that.

SMILES	Autofluor counter	BJeLR lethal	BoNT-F LC inh	BoNT-A LC inh2	Anthrax LF inh2
CC12CCC(C(=O)NCCCN3CCOCC3)(OC1=O)C2(C)C (stereo unspecified)	22515*	1.9	-3.5	-1.9	-1.3
CCC1Oc2ccc(C)cc2N(CC(=O)NCCC2=CCCCC2)C1=O (stereo unspecified)	18757*	-0.7	6.8	?	1.0
Cc1nn(-c2cc(N3CCCCC3)ccc2[N+](=O)[O-])c(=O)c2ccccc12	21077*	-5.1	0.2	?	2.5
COc1cc(NC(=O)Cc2nn(C)c(=O)c3ccccc23)cc(OC)c1OC	17080*	-17.8	-2.6	?	-0.9
CCOC(=O)c1ccc(N2C(=O)c3n[nH]c(C)c3C2c2ccc(OC)c(OC)c2)cc1 (stereo unspecified)	19224*	-6.5	4.1	?	1.0
COc1ccc([C@H]2C[C@H](O)[C@@H](n3cc(COC(=O)c4ccccc4)nn3)CN2CC2CCCCC2)cc1	3665	/	4.0	0.4	-0.5
COCC(=O)Nc1ccc(S(=O)(=O)NCCc2ccccc2)cc1	16357*	2.3	-2.1	-0.4	-1.0
O=[N+]([O-])c1ccccc1OCCCN1CCOCC1	23944*	-14.0	-2.9	-2.0	-1.8
CCNC(=O)n1nccc1C(C)Oc1ccc(Cl)cc1 (stereo unspecified)	21790*	2.4	-1.5	0.1	-1.9
CCCCN(C)C(=O)c1sc(=O)n(Cc2c(C)cccc2C)c1C	4252	/	-4.7	-0.7	-7.9
CCC(NC(=O)c1cccc(Cn2nc(C)c([N+](=O)[O-])c2C)c1)c1ccc(C(C)C)cc1 (stereo unspecified)	22838*	0.7	-1.4	1.0	-1.6
C[C@H]1CN(S(=O)C(C)(C)C)[C@@H](CCO)/C1=C\CCO (stereo partly specified)	3746	/	0.2	-0.1	-4.6
CCCCn1nnnc1C(c1ccccc1)N1CCN(c2cc(C)ccc2C)CC1 (stereo unspecified)	5603	/	5.2	-0.1	1.1
CCC(=NCc1ccco1)c1c(C(F)(F)F)[nH]n(-c2nc3ccccc3s2)c1=O	6635	6.4	-13.6	-2.0	-3.0
COc1cc(NC(=O)c2ccc(F)cc2)ccc1NC(=O)c1cc2ccccc2o1	/	-2.1	/	/	/
Cc1ccc2c(c1)COc1c3ccc(C(=O)N4CCCCC4)cc3nn1-2	3582	23.3	4.6	0.5	3.5
COc1ccccc1CNC(=O)C(CCSC)NC(=O)c1cccc(S(=O)(=O)N2CCOCC2)c1 (stereo unspecified)	3949	/	-1.2	-0.2	-2.9
CCOc1ccccc1-c1nn2c(Cc3ccccc3)nnc2s1	19404*	3.4	-17.2	-13.7	-3.2
CC1(c2nnnn2Cc2ccccc2)CCC(=O)N1CCOc1ccccc1 (stereo unspecified)	4303	/	6.3	0.5	5.2
COC(=O)CN(C#N)c1nc(OC)nc(N(C)C)n1	17155*	-0.4	-1.4	-1.7	-1.0
CCCCN1CNC(=S)N(c2ccccc2OCC)C1	7728	9.1	10.8	1.0	-2.5
Nc1ncnc2c1ncn2C1OCC(O)C1O (stereo unspecified)	5512	/	-3.2	0.2	3.7
COCCNC(=O)CN1CCC(NC(=O)Nc2ccc(C(F)(F)F)cc2)CC1	23251*	-1.4	-5.1	-1.0	-2.9
CCc1nc2ccc(C(=O)N(C)Cc3ccco3)cn2c1N(CC)C(=O)NCCc1ccccc1	3902	/	1.2	0.2	0.7
CCn1c(CSc2nc3ccccc3s2)nnc1SCC(N)=O	20063*	8.6	-2.8	-1.8	-0.3
SMILES	Autofluor counter	BJeLR lethal	BoNT-F LC inh	BoNT-A LC inh2	Anthrax LF inh2
CN(C1CCCC1)C1CCN(C(=O)CNC(=O)/C=C/c2ccccc2)CC1	2681	-6.9	-9.9	-1.0	2.4
O=C(COc1ccccc1Cl)Nc1cc(Cl)ccc1O	4568	0.6	-1.7	0.4	-2.4
CC(=NCc1cccnc1)c1c(O)n(-c2ccccc2C)c(=O)[nH]c1=O	20266*	4.4	-5.4	-1.9	2.5
Cc1ccc(N(CC(=O)NCc2ccccc2)C(=O)c2csnn2)c(C)c1	6119	-11.3	-1.3	-0.7	-3.9
O=C1CC(N2CCN(Cc3ccccc3)CC2)C(=O)N1c1ccccc1 (stereo unspecified)	23947*	3.0	0.2	-0.5	-0.4
CCn1c(NC(=O)c2ccc(C)cc2)c2ccccc2nc1=O	2705	-0.3	-2.5	0.1	-0.2
Cc1nn(Cc2ccc(F)cc2)c(C)c1NC(=O)c1cc(-c2ccc3c(c2)OCO3)on1	11194	-3.6	-4.4	-1.3	-4.8

Bioassay records from PubChem BioAssay.
